# Results as given in the supplement of paper PMC10037445.
# In all, about 2,900 compounds were measured (“NF-kB SEAP reporter activity, fold change vs agonist alone”: median about 0.99, highest 2% from about 2.6 on). What follows is part of a selection rich in the highest values, with near analogues and random picks from the rest.
# Key:
# RAW-Dual [1] = experiment: NF-kB SEAP reporter activity, fold change vs agonist alone; higher = enhanced NF-kB activity
# Outline: (§1)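 After 50 nL of library stock was delivered by pin tool to RAW-Dual macrophages (50,000 cells/well, DMEM, 384-well plates), a PRR agonist was added 1 h later and the plates were kept at 37 °C, 5% CO2. Twenty hours later, IRF was read from supernatant by QuantiLuc luminescence and NF-κB by QuantiBlue absorbance at 620 nm. Reporter activity is stated as fold change over agonist-alone wells. Wells with IncuCyte confluency under 70% of agonist controls in both mask sets were counted as cytotoxic.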
# RAW-Dual [2] = experiment: NF-kB SEAP reporter activity, fold change vs agonist alone; cytotoxicity flag (confluency mask): not cytotoxic; higher = enhanced NF-kB activity
# Outline: as §1
# RAW-Dual [3] = experiment: NF-kB SEAP reporter activity, fold change vs agonist alone; cytotoxicity flag (confluency mask): cytotoxic (confluency <70% of control); higher = enhanced NF-kB activity
# Outline: as §1
# [4] = library stock concentration (final ~1000-fold dilution): 10 mM, cytotoxicity flag (confluency mask): not cytotoxic, agonist: Imiquimod (TLR7) […]
# [5] = library stock concentration (final ~1000-fold dilution): 10 mM, cytotoxicity flag (confluency mask): not cytotoxic, agonist: MPLA (TLR4) […]
# [6] = agonist: ODN 1826 (TLR9) 0.5 ug/mL
# [7] = agonist: Pam2CSK4 (TLR2/6) 0.1 ug/mL
# [8] = agonist: Pam3CSK4 (TLR2/1) 0.1 ug/mL
smiles,measurement,setting,value
Cc1[nH]c2ccccc2c1C1=C(NCCc2ccc(F)cc2)C(=O)N(C)C1=O,NF-kB SEAP reporter activity,RAW-Dual [1]; [4],1.01
same,NF-kB SEAP reporter activity,RAW-Dual [1]; [5],1.28
Cc1[nH]c2ccccc2c1C1=C(NCCc2ccc(F)cc2)C(=O)N(C)C1=O (library stock concentration (final ~1000-fold dilution): 10 mM),NF-kB SEAP reporter activity,RAW-Dual [2]; agonist: LPS (TLR4) 0.1 ug/mL,1.23
same,NF-kB SEAP reporter activity,RAW-Dual [2]; [6],0.588
same,NF-kB SEAP reporter activity,RAW-Dual [2]; [7],0.531
same,NF-kB SEAP reporter activity,RAW-Dual [2]; [8],0.337
Cc1[nH]c2ccccc2c1CCNC(=O)c1cccs1,NF-kB SEAP reporter activity,RAW-Dual [1]; [4],1.06
same,NF-kB SEAP reporter activity,RAW-Dual [1]; [5],1.11
Cc1[nH]c2ccccc2c1CCNC(=O)c1cccs1 (library stock concentration (final ~1000-fold dilution): 10 mM),NF-kB SEAP reporter activity,RAW-Dual [2]; agonist: LPS (TLR4) 0.1 ug/mL,1
same,NF-kB SEAP reporter activity,RAW-Dual [2]; [6],1.06
same,NF-kB SEAP reporter activity,RAW-Dual [2]; [7],1.12
same,NF-kB SEAP reporter activity,RAW-Dual [2]; [8],0.991
Cc1[nH]c2ccccc2c1CCNCc1ccc(/C=C/C(=O)NO)cc1,NF-kB SEAP reporter activity,"RAW-Dual [1]; library stock concentration (final ~1000-fold dilution): 10 mM, cytotoxicity flag (confluency mask): cytotoxic (confluency <70% of control), agonist: Imiquimod (TLR7) […]",2.51
same,NF-kB SEAP reporter activity,"RAW-Dual [1]; library stock concentration (final ~1000-fold dilution): 10 mM, cytotoxicity flag (confluency mask): cytotoxic (confluency <70% of control), agonist: MPLA (TLR4) […]",2.63
Cc1[nH]c2ccccc2c1CCNCc1ccc(/C=C/C(=O)NO)cc1 (library stock concentration (final ~1000-fold dilution): 10 mM),NF-kB SEAP reporter activity,RAW-Dual [3]; agonist: LPS (TLR4) 0.1 ug/mL,4.6
same,NF-kB SEAP reporter activity,RAW-Dual [3]; [6],0.219
same,NF-kB SEAP reporter activity,RAW-Dual [3]; [7],0.886
same,NF-kB SEAP reporter activity,RAW-Dual [3]; [8],1.47
O=c1oc2cc(O)ccc2c2ccc(O)cc12 (library stock concentration (final ~1000-fold dilution): 10 mM),NF-kB SEAP reporter activity,RAW-Dual [2]; agonist: LPS (TLR4) 0.1 ug/mL,1.08
same,NF-kB SEAP reporter activity,RAW-Dual [2]; [6],0.575
same,NF-kB SEAP reporter activity,RAW-Dual [2]; [7],0.257
same,NF-kB SEAP reporter activity,RAW-Dual [2]; [8],0.455
O=c1oc2cc(O)ccc2c2ccc(O)cc12,NF-kB SEAP reporter activity,RAW-Dual [1]; [4],1.26
same,NF-kB SEAP reporter activity,RAW-Dual [1]; [5],1.58
CNC(=O)c1ccc(-c2cnc3cnc(-c4ccccc4)cn23)cc1 (library stock concentration (final ~1000-fold dilution): 10 mM),NF-kB SEAP reporter activity,RAW-Dual [2]; agonist: LPS (TLR4) 0.1 ug/mL,1.54
same,NF-kB SEAP reporter activity,RAW-Dual [2]; [6],0.763
same,NF-kB SEAP reporter activity,RAW-Dual [2]; [7],1.22
same,NF-kB SEAP reporter activity,RAW-Dual [2]; [8],2.3
CNC(=O)c1ccc(-c2cnc3cnc(-c4ccccc4)cn23)cc1,NF-kB SEAP reporter activity,RAW-Dual [1]; [4],1.1
same,NF-kB SEAP reporter activity,RAW-Dual [1]; [5],1.37
CC12CCC3c4ccc(O)cc4CC(CCCCCCCCCS(=O)CCCC(F)(F)C(F)(F)F)C3C1CCC2O (configuration not stated) (library stock concentration (final ~1000-fold dilution): 10 mM),NF-kB SEAP reporter activity,RAW-Dual [2]; agonist: LPS (TLR4) 0.1 ug/mL,0.714
same,NF-kB SEAP reporter activity,RAW-Dual [2]; [6],0.721
same,NF-kB SEAP reporter activity,RAW-Dual [2]; [7],0.634
same,NF-kB SEAP reporter activity,RAW-Dual [2]; [8],0.864
CC12CCC3c4ccc(O)cc4CC(CCCCCCCCCS(=O)CCCC(F)(F)C(F)(F)F)C3C1CCC2O (configuration not stated),NF-kB SEAP reporter activity,RAW-Dual [1]; [4],0.89
same,NF-kB SEAP reporter activity,RAW-Dual [1]; [5],0.904
CC#CC(=O)N1CCCC1c1nc(-c2ccc(C(=O)Nc3ccccn3)cc2)c2c(N)nccn12 (configuration not stated) (library stock concentration (final ~1000-fold dilution): 10 mM),NF-kB SEAP reporter activity,RAW-Dual [2]; agonist: LPS (TLR4) 0.1 ug/mL,1.09
same,NF-kB SEAP reporter activity,RAW-Dual [2]; [6],0.844
same,NF-kB SEAP reporter activity,RAW-Dual [2]; [7],0.581
same,NF-kB SEAP reporter activity,RAW-Dual [2]; [8],0.793
CC#CC(=O)N1CCCC1c1nc(-c2ccc(C(=O)Nc3ccccn3)cc2)c2c(N)nccn12 (configuration not stated),NF-kB SEAP reporter activity,RAW-Dual [1]; [4],0.862
same,NF-kB SEAP reporter activity,RAW-Dual [1]; [5],0.81
COC1OC(COS(=O)(=O)O)C(OC2OC(C(=O)O)C(OC3OC(COS(=O)(=O)O)C(OC4OC(C(=O)O)C(OC5OC(COS(=O)(=O)O)C(O)C(O)C5NS(=O)(=O)O)C(O)C4O)C(OS(=O)(=O)O)C3NS(=O)(=O)O)C(O)C2OS(=O)(=O)O)C(O)C1NS(=O)(=O)O (configuration not stated) (library stock concentration (final ~1000-fold dilution): 10 mM water),NF-kB SEAP reporter activity,RAW-Dual [2]; agonist: LPS (TLR4) 0.1 ug/mL,1.06
same,NF-kB SEAP reporter activity,RAW-Dual [2]; [6],1.3
same,NF-kB SEAP reporter activity,RAW-Dual [2]; [7],1.25
same,NF-kB SEAP reporter activity,RAW-Dual [2]; [8],1.04
COC1OC(COS(=O)(=O)O)C(OC2OC(C(=O)O)C(OC3OC(COS(=O)(=O)O)C(OC4OC(C(=O)O)C(OC5OC(COS(=O)(=O)O)C(O)C(O)C5NS(=O)(=O)O)C(O)C4O)C(OS(=O)(=O)O)C3NS(=O)(=O)O)C(O)C2OS(=O)(=O)O)C(O)C1NS(=O)(=O)O (configuration not stated),NF-kB SEAP reporter activity,"RAW-Dual [1]; library stock concentration (final ~1000-fold dilution): 10 mM water, cytotoxicity flag (confluency mask): not cytotoxic, agonist: Imiquimod (TLR7) […]",1.04
same,NF-kB SEAP reporter activity,"RAW-Dual [1]; library stock concentration (final ~1000-fold dilution): 10 mM water, cytotoxicity flag (confluency mask): not cytotoxic, agonist: MPLA (TLR4) […]",1.06
CC(C(=O)O)c1cccc(C(=O)c2ccccc2)c1 (configuration not stated),NF-kB SEAP reporter activity,RAW-Dual [1]; [4],0.866
same,NF-kB SEAP reporter activity,RAW-Dual [1]; [5],1.05
Cc1nc(-c2nc(-c3ccc(OC(F)(F)F)cc3)no2)nn1Cc1cccc(N2CCC(S(C)(=O)=O)CC2)c1 (library stock concentration (final ~1000-fold dilution): 10 mM),NF-kB SEAP reporter activity,RAW-Dual [2]; agonist: LPS (TLR4) 0.1 ug/mL,2
same,NF-kB SEAP reporter activity,RAW-Dual [2]; [6],0.837
same,NF-kB SEAP reporter activity,RAW-Dual [2]; [7],0.462
same,NF-kB SEAP reporter activity,RAW-Dual [2]; [8],0.849
O.O=c1c(O)c(-c2ccc(O)cc2O)oc2cc(O)cc(O)c12,NF-kB SEAP reporter activity,RAW-Dual [1]; [4],0.957
same,NF-kB SEAP reporter activity,RAW-Dual [1]; [5],1.05
CC(C)C(C(=O)Nc1ccc(C(=O)NO)cc1)c1ccccc1 (configuration not stated),NF-kB SEAP reporter activity,RAW-Dual [1]; [4],0.965
same,NF-kB SEAP reporter activity,RAW-Dual [1]; [5],0.937
CC(C(=O)O)c1cccc(C(=O)c2ccccc2)c1 (configuration not stated) (library stock concentration (final ~1000-fold dilution): 10 mM),NF-kB SEAP reporter activity,RAW-Dual [2]; agonist: LPS (TLR4) 0.1 ug/mL,1.02
same,NF-kB SEAP reporter activity,RAW-Dual [2]; [6],1.01
same,NF-kB SEAP reporter activity,RAW-Dual [2]; [7],1.11
same,NF-kB SEAP reporter activity,RAW-Dual [2]; [8],1.19
Cc1nc(-c2nc(-c3ccc(OC(F)(F)F)cc3)no2)nn1Cc1cccc(N2CCC(S(C)(=O)=O)CC2)c1,NF-kB SEAP reporter activity,RAW-Dual [1]; [4],0.853
same,NF-kB SEAP reporter activity,RAW-Dual [1]; [5],1.28
CC(C)C(C(=O)Nc1ccc(C(=O)NO)cc1)c1ccccc1 (configuration not stated) (library stock concentration (final ~1000-fold dilution): 10 mM),NF-kB SEAP reporter activity,RAW-Dual [2]; agonist: LPS (TLR4) 0.1 ug/mL,4.76
same,NF-kB SEAP reporter activity,RAW-Dual [2]; [6],0.93
same,NF-kB SEAP reporter activity,RAW-Dual [2]; [7],1.12
same,NF-kB SEAP reporter activity,RAW-Dual [2]; [8],1.15
O.O=c1c(O)c(-c2ccc(O)cc2O)oc2cc(O)cc(O)c12 (library stock concentration (final ~1000-fold dilution): 10 mM),NF-kB SEAP reporter activity,RAW-Dual [2]; agonist: LPS (TLR4) 0.1 ug/mL,1.52
same,NF-kB SEAP reporter activity,RAW-Dual [2]; [6],1.13
same,NF-kB SEAP reporter activity,RAW-Dual [2]; [7],1.15
same,NF-kB SEAP reporter activity,RAW-Dual [2]; [8],1.18
